Measured values: the supplement of paper PMC3334620
In all, about 33,000 sequences were measured (“E-score (-0.5 to 0.5)”: median about -0.0059, highest 2% from about 0.26 on). The full list was thinned out, with the highest values kept by preference.

Molecular target: T1, Cin5 (UniProt P40917)
T1 sequence: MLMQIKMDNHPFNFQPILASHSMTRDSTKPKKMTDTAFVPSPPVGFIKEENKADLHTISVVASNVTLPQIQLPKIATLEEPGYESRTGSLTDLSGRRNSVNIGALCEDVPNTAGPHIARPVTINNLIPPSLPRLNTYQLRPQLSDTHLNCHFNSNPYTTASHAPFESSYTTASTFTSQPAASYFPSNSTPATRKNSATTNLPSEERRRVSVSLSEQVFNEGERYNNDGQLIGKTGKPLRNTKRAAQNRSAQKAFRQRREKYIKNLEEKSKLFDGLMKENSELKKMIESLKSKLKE
Test: PBM E-score (8-mer binding enrichment) (E-score (-0.5 to 0.5)); higher = stronger / more preferred TF binding
Details: protein concentration: 100 nM; construct: GST-full length
Summary of the method: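 PURExpress in vitro transcription/translation supplied GST-tagged yeast transcription factors, either full-length or DNA-binding domain. Applied at about 100-200 nM to universal all-10-mer Agilent arrays double-stranded by primer extension, the bound protein was detected with fluorescent anti-GST. E-scores, modified Wilcoxon-Mann-Whitney statistics, were given by the Universal PBM Analysis Suite to ungapped eight-base words pooled with their reverse complements after masliner normalisation.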

Sequence | PBM E-score
ACGAGGTA | 0.0339
GCTCTATA | -0.0373
CGATCACG | 0.117
CGGATTAC | 0.122
AGAATATA | 0.105
AAACCGCG | 0.265
ACGCAGTA | -0.15
GAATATCA | 0.174
ATCTTACG | 0.164
CGGCCGTC | -0.125
CAATCAAA | 0.151
ACGATTAC | 0.295
CTAAGAAA | -0.0357
AGATTACC | 0.14
GCTCCGCA | -0.16
ATTGCGTC | 0.128
ACTTAGAC | 0.0559
ATATATTA | 0.272
ATATTTTC | 0.31
ATAGTGTC | 0.0674
ACTAAACA | 0.258
AAATAGAT | 0.297
CCCCCTTA | -0.342
AGCCATCA | 0.131
ACATGTTA | 0.126

Sequence | PBM E-score
CTCTAAGC | 0.0569
AACCCAAC | 0.17
CTAAAGTA | -0.0582
CAAATGGA | -0.0888
AGACACCA | -0.0438
GAGGCGAC | -0.213
GTCACGCA | 0.0339
CCATCATA | 0.05
TAAGCTTA | 0.372
CACTATCG | 0.0597
TATATCAA | 0.196
ATACTCAA | 0.204
AAACATAG | -0.0763
CCAAAGAC | -0.185
AGACTGCT | -0.00887
CAACCGCA | 0.0315
CTTGAGCA | -0.216
ACGCTTAC | 0.269
GGATATGA | 0.0996
AGATCATA | 0.186
AGATTATG | 0.248
CAGATGAG | 0.0638
GTCGCGAA | -0.0343
CTGCTGAC | 0.26
AATTAGTC | 0.26

Sequence | PBM E-score
ACTATTCC | 0.0567
CAATATGA | 0.118
GCCTAACC | -0.12
GTGTAATA | 0.193
CATTACTA | 0.189
AAGTAATT | 0.181
ATACGTAC | -0.0222
GCGAATTA | 0.266
CCCCTCAG | -0.211
ACGAGAGA | -0.0604
ATGTAAGC | 0.431
GTATTAAC | 0.00428
GAACTGGC | -0.125
AACACTGA | 0.271
CGGCAGTC | 0.0575
ATAATCAG | 0.285
ATTGATTG | 0.186
AGGAACAA | -0.0886
TATAGTCA | 0.0921
ATTATTGA | 0.111
ACTAATAA | 0.221
GCTCTTCA | -0.157
CCCTCGGC | -0.217
GATCCCCC | -0.426
AATAAATG | 0.269

Sequence | PBM E-score
ATGACGTC | 0.255
AATATTAC | 0.294
AGAAGCGC | 0.0405
AAGATATC | 0.207
CATGTTGC | -0.00801
AACAAGAT | 0.146
ACTTGTAC | 0.00779
ACGCTCAC | 0.0871
ACTACCAC | 0.017
ACAGACAC | -0.0499
AAAGCGCA | -0.0252
TAATGAGA | 0.0551
ACTGATTA | 0.249
ATAACCAG | 0.0194
GGCAACCA | -0.0499
GTTATTAA | 0.214
CTATATGC | 0.212
GTAATCCA | 0.281
CAATTCCA | 0.0576
AATATAGC | 0.0896
AGTGCCCA | 0.0274
GCGTGGAA | 0.106
AAACAGCA | 0.0422
CCTCAATA | -0.0429
CCGAATGA | -0.0132

Sequence | PBM E-score
AATATTTA | 0.217
CTCGCTTA | 0.346
AAAATATC | 0.189
AGTTGTTG | 0.0199
ACATAAAT | 0.28
ATGCTTAA | 0.146
CAAGCACG | -0.0414
GCTATTAC | 0.0669
CACGTCGC | -0.119
ATGATATA | 0.166
GAATAACA | 0.26
ATCATTTC | 0.264
GAAATATA | 0.287
ATTTCCCA | 0.165
ATTTAGTC | 0.0988
AATTGGGC | 0.0334
ACGCACTA | 0.0242
GCGAGACC | -0.127
AGGCCAAC | -0.251
ATGATAAG | 0.204
CGACTTGA | -0.0696
ATAGTTGG | -0.0107
ATACGTAA | 0.386
ACGTAACG | 0.214
AATGATAG | 0.272

Sequence | PBM E-score
ATACAAAA | 0.28
CCCAAGGC | -0.0737
AACGCGCG | 0.276
ACGGTGGA | -0.285
AACGTAAG | 0.274
CGGAATGA | 0.146
CGATATTC | 0.0444
ATCAAACA | 0.274
CCGGAACA | 0.145
CAATATCC | 0.116
ATTACCAA | 0.27
AATCAAAC | 0.326
GTATCATA | 0.274
AAATTACC | 0.123
GTTGATGA | 0.154
AATGTTCT | -0.0398
ACACTCAC | 0.066
AGGTCCTC | -0.134
AGACAATA | 0.279
TTCTCCAA | -0.0656
AGAGTTAA | 0.0368
AAGAAGAA | 0.0684
ACTATGTA | 0.202
CAGGAAGA | -0.0593
ACAGCCAG | -0.0281

Sequence | PBM E-score
TACGCCCA | 0.0142
AGAAGGTG | 0.0112
GCATAATA | 0.235
ATAATCGC | 0.187
GAGCCGGA | -0.178
ACATAATG | 0.204
CAGAGCAC | -0.123
CATTTTAA | 0.0885
CACCCGGC | -0.351
CGATGCGC | 0.0485
ATTAAATA | 0.274
GGCGTGAA | -0.183
CTTGAATA | 0.0347
AATTTATA | 0.249
AGACATAT | 0.0819
ATAATCGG | 0.291
TACATTAA | 0.262
ACTAATCG | 0.355
GAGAACAC | 0.047
GAGAACAA | 0.269
ACTTTTAG | -0.0275
CTGATCGC | 0.0487
CTGTATTA | 0.133
